GLP1R cytotox: qHTS of GLP-1 Receptor Inverse Agonists: Cytotox Screen. HEK293 cAMP-luciferase reporter cells, luminescence, 24 h. Potency, µM (top dose mostly 38.3 µM), without a hit: at the top dose activity change, negative = inhibition, hits mostly inhibitors. 0.13% of 410,000 active;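 also: loss of luciferase light is scored as toxicity; % is scaled to controls: 0 for no effect and ±100 for the full control effect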
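Quantitative HTS format, 1536 wells, 200 cells/uL seeded. Compounds: 23 nL, 24 h, 37 °C. Detection: luciferase reagent, luminescence at 12 min RT; decreased signal taken as cytotoxic.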
BRCA1 expr act: qHTS Assay to Identify Small Molecule Activators of BRCA1 Expression | MCF7-BRCA1-FFLuc reporter, luminescence, 48 h; response scale: scaled: vehicle 0%, 10 µM genistein 100% | 1.1% of 380,000 active | Potency, µM (series often up to 46.1 µM), for inactives: top-dose activation, actives largely listed as activators; also: nearly all actives have a fitted effect of over 80% in size
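Cells: MCF7-BRCA1-FFLuc, 2000/well. Exposure: 48 h, 37 °C, 5% CO2. Read: luminescence, 15 min post-substrate. Controls: genistein 10 microM (maximal activation), DMSO (neutral).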
GLP-1R inv ag: qHTS of GLP-1 Receptor Inverse Agonists (Inhibition Mode) | 1.6% of 410,000 active | AID 624417, 2012 | Glucagon-like peptide 1 receptor (Homo sapiens), P43220 | Potency, µM (highest dose often 38.3 µM), for inactives: at the top dose activity change, negative = inhibition, hits mostly inhibitors | HEK293 GLP-1R CRE-luciferase, luminescence, 24 h; GLP-1R form is constitutively active; also: % is scaled to controls: 0 for no effect and ±100 for the full control effect; nearly all actives have a fitted effect of over 55% in size
Target sequence (P43220 whole entry, looked up): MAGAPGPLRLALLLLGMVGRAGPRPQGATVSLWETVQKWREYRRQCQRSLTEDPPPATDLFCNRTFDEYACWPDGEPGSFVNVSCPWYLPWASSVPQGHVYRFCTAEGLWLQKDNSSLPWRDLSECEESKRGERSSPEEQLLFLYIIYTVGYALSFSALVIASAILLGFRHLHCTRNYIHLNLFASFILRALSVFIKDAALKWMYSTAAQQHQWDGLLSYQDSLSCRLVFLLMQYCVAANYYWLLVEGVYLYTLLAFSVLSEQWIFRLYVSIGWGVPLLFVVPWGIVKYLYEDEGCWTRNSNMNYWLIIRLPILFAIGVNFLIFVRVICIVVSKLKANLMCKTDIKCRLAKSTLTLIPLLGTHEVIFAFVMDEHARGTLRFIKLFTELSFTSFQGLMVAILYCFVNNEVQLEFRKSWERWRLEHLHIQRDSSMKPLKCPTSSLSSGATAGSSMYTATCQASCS
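HEK293 cells stably co-expressing constitutively active GLP-1R and a cAMP-responsive luciferase reporter were seeded in DMEM with 10% Nu serum, given compounds after 12 h, and incubated 24 h at 37 deg C. Luminescence was then read.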
GLP1R ag: qHTS of GLP-1 Receptor Agonists; 0.007% of 380,000 active; Potency, µM (top dose mostly 45.6 µM), for the others: at the top dose activation, usual class: activators; Glucagon-like peptide 1 receptor (Homo sapiens), P43220; HEK293 GLP-1R CRE-luciferase, luminescence, 4-6 h; cells express a hypersensitive GLP-1R form; also: % of control where 0% means no effect
Numbers without * were called inactive; u = inconclusive; x = no result given. Hits are enriched below; roughly 2.6% of the tested compounds scored in any of these assays. Calls follow the shape of the dose curve; as a rule, active = well fitted curve in the direction sought with a large enough effect; inconclusive = small, poorly fitted or top-dose-only effect, or another doubt; inactive = no such curve, though single readings can be large; an effect the other way counts as inactive or inconclusive. Potency is read from the fitted curve at half-maximal effect.

SMILES	GLP1R cytotox	BRCA1 expr act	GLP-1R inv ag	GLP1R ag
Cc1ccc(NC(=O)COc2ccc3c(c2)OCO3)c(Cl)c1	3%	14µM*	9%	6%
Cc1nc(N)nc(N)c1-c1ccc(Cl)c(Cl)c1	-24%	-68%	u	0%
Cn1c(CO)cnc1SCC(=O)c1ccc(Cl)cc1	-28%	21%	7.1µM*	-5%
O=C(Nc1ccc2nc(-c3ccccc3)[nH]c2c1)c1cccs1	-30%	7.1µM*	142%	-1%
CC1(c2nnc(-c3cccc(Cl)c3)o2)CC(c2ccc(Cl)cc2)=NO1 (centres undefined)	4%	-1%	-22%	2%
COc1ccc(CCNC(=O)C2CCN(c3nc4ccccc4nc3C(F)(F)F)CC2)cc1OC	2%	-4%	3%	x
COc1ccc(CNC(=O)C(c2ccc(C)o2)N(C(=O)c2csnn2)c2ccc(C(C)C)cc2)cc1 (centres undefined)	-7%	-47%	10µM*	-3%
O=C(NNc1ccc(Cl)cc1)C1CCC1	-12%	-16%	u	-7%
CCCSc1nc2sc3c(c2c(=O)n1-c1ccc(C)cc1)CCCC3	-2%	x	15%	x
CCN(CC)S(=O)(=O)c1cc(C(=O)N=c2sccn2C)ccc1OC	2%	-13%	8%	0%
O=C(NCCNc1ccc([N+](=O)[O-])cc1C(F)(F)F)c1ccccc1F	9%	-30%	u	14%
COc1ccc(NC(=O)CSc2c3c(nc4ccc(Cl)cc24)CCCC3)cc1Cl	0%	x	5%	x
Cc1nn2c(=O)cc(COC(=O)c3ccc(NC(=O)CCc4ccccc4)cc3)nc2s1	7%	x	3%	x
FC(F)(F)COc1nc(OCC(F)(F)F)nc(N2CCN(c3ccccc3)CC2)n1	-20%	-19%	5µM*	-1%
CCCC(=O)Nc1nnc(SCc2cc(=O)c3cc(C)ccc3[nH]2)s1	-2%	x	-4%	x
O=C(c1ccco1)N1CCN(C(=O)c2cnn3c2NC(c2cccs2)CC3C(F)(F)F)CC1 (centres undefined)	1%	-14%	4%	12%
COc1cccc(NC(=O)Nc2ccc3nc(C)c(C)nc3c2)c1	-4%	u	5%	1%
COc1ccc(C(=O)CSc2nc(-c3ccccn3)nc(C)c2Cl)cc1	11µM*	-78%	u	2%
O=[N+]([O-])c1ccc(/C=N/N=C/c2ccc([N+](=O)[O-])o2)o1	10µM*	-84%	u	14%
Cc1nn(-c2ccccc2)c(C)c1C(=O)OCC(=O)Nc1ccccc1	-20%	-3%	-27%	24%
CN1CCN(c2ccc(-c3cccc(NC(=O)COc4ccccc4)c3)nn2)CC1	-10%	u	11µM*	-3%
CC(=O)Nc1nc(-c2ccc3c(c2)CCN3C(=O)C2CC2)c(C)s1	16%	10%	0.63µM*	17%
Cc1ccc(NS(=O)(=O)c2ccc3c(c2)NC(=O)CO3)cc1C	-9%	-4%	u	-3%
Cc1cc(-n2c(C)cc(C(=O)CCl)c2C)no1	u	-90%	10µM*	-4%
CN1C2CCC1CC(NC(=O)n1c(=O)[nH]c3ccccc31)C2 (centres undefined)	x	x	x	4%
SMILES	GLP1R cytotox	BRCA1 expr act	GLP-1R inv ag	GLP1R ag
Cc1cc(CN(C)C(=O)c2cc(COc3ccc(F)cc3Cl)on2)n[nH]1	-11%	7.9µM*	-5%	13%
CCN(CC)C(=O)C1=C(C)N(Cc2ccccc2)C(=O)C(CC(=O)NC2CCCCC2)C1 (centres undefined)	2%	1%	5%	-4%
Nc1ccc(C#Cc2ccc3oc4ccccc4c(=O)c3c2)cc1	2%	u	8%	12%
COc1ccc(Cc2nc3ccc(C(=O)NCCCSC)cc3o2)cc1OC	-1%	13µM*	42%	15%
CCOc1ccccc1NC(=O)c1nnn(-c2ccc3c(c2)OCCO3)c1N	-8%	21%	2.5µM*	7%
CC(=O)N1N=C(c2cccc(NS(C)(=O)=O)c2)CC1c1ccc2c(c1)OCO2 (centres undefined)	1%	34%	1%	12%

Screening results: PubChem BioAssay, National Center for Advancing Translational Sciences (NCATS)
